Measurements from PubChem BioAssay (EPA / NIEHS).
Inconclusive results are not listed. Activity calls are given as the source filed them. How the source made its calls, unless noted: active means hit-call score of the fitted dose curve at least 0.9, where 1 is the maximum; inactive means score below 0.9.

Columns and labels:
[1] = molecular target: Oxysterols receptor LXR-alpha (Homo sapiens) (UniProt Q13133); experiment: ATG_LXRa_TRANS: Attagene TRANS-FACTORIAL HepG2 Assay for human Liver X Receptor alpha (LXRa) (AID 2282980; active means hit-call score of the fitted dose curve at least 0.9, where 1 is the maximum); details: HepG2 Attagene TRANS reporter, LXRa transactivation
In short: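 Read-out: reporter transcript levels by RT-PCR plus capillary electrophoresis, fluorescence intensity. Transiently transfected HepG2, exogenous NR-GAL4 chimera, GAL4-UAS reporters; 24 h compound exposure. Activity = increase over DMSO negative control.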

[2] = molecular target: Hepatocyte nuclear factor 4-alpha (Homo sapiens) (UniProt P41235); experiment: ATG_HNF4a_TRANS: Attagene TRANS-FACTORIAL HepG2 Assay for human Hepatocyte Nuclear Factor 4 alpha (HNF4a) (AID 2282982; active means hit-call score of the fitted dose curve at least 0.9, where 1 is the maximum); details: HepG2 HNF4a transactivation reporter, mRNA readout
In short: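 Cells used were human HepG2, transiently carrying GAL4-UAS reporter units read out against exogenous NR-GAL4 chimeras. Reporter transcript levels after 24 h dosing were quantified by fluorescent RT-PCR and capillary electrophoresis.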

[3] = ATG_M_06_TRANS: Attagene TRANS-FACTORIAL HepG2 Assay for M06 Transcription Factor (Internal Marker) (AID 2282983; active means hit-call score of the fitted dose curve at least 0.9, where 1 is the maximum); details: HepG2 Attagene TRANS M06 internal marker reporter
In short: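 After a 24 h chemical treatment of transfected HepG2, RNA underwent DNase I treatment, reverse transcription and reporter-specific PCR; labelled, HpaI-digested products were sized by capillary electrophoresis. Signal increase relative to DMSO defined activity.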

[4] = ATG_M_32_TRANS: Attagene TRANS-FACTORIAL HepG2 Assay for M32 Transcription Factor (Internal Marker) (AID 2282984; active means hit-call score of the fitted dose curve at least 0.9, where 1 is the maximum); details: HepG2 Attagene TRANS M32 internal marker reporter
In short: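 Human hepatoma HepG2, transient MRTU transfection, 24 h treatment. RNA → RT-PCR → fluorescent primer extension → HpaI digest (2 h, 37 C) → CE. Positive-direction fit vs DMSO.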

[5] = molecular target: Nuclear receptor subfamily 4 group A member 2 (Homo sapiens) (UniProt P43354); experiment: ATG_NURR1_TRANS: Attagene TRANS-FACTORIAL HepG2 Assay for human Nuclear Receptor Related Protein 1 (NURR1) (AID 2282985; active means hit-call score of the fitted dose curve at least 0.9, where 1 is the maximum); details: HepG2 Attagene TRANS reporter, mRNA readout
In short: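 After 24 h chemical dosing, total RNA from transiently transfected HepG2 cells was reverse-transcribed and reporter cDNA PCR-amplified, FAM-labelled and analysed by capillary electrophoresis. Activity fitted in positive direction, DMSO as negative control.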

[6] = molecular target: Transcriptional activator Myb (Homo sapiens) (UniProt P10242); experiment: ATG_Myb_CIS: Attagene CIS-FACTORIAL HepG2 Assay for human Myeloblastosis (Myb) Proto-Oncogene Transcription Factor (AID 2282986); details: HepG2 Attagene CIS-FACTORIAL Myb reporter transcription; actives raise or lower the signal
In short: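 Reporter transcript levels, quantified by fluorescent RT-PCR and capillary electrophoresis, serve as the read-out. Transfected HepG2 cells carrying cis-promoter reporter units are dosed for 24 hours, and curves are fitted bidirectionally against DMSO controls.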

[7] = molecular target: Nuclear respiratory factor 1 (Homo sapiens) (UniProt Q16656); experiment: ATG_NRF1_CIS: Attagene CIS-FACTORIAL HepG2 Assay for human Nuclear Respiratory Factor 1 (NRF1) Orphan Gene (AID 2282987); details: HepG2 NRF1 cis-element reporter, Attagene multiplex; actives raise or lower the signal
In short: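 Multiplexed cis-reporter assay, HepG2 cells, 24 h treatment. Total RNA → oligo(dT) RT → PCR with reporter-specific primers → 6-FAM primer extension → HpaI cut → CE. Bidirectional fit vs DMSO.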

[8] = ATG_NFI_CIS: Attagene CIS-FACTORIAL HepG2 Assay for human Nuclear Factor I (NFI) (AID 2282989); details: HepG2 cis-regulatory reporter, NFI response element transcription; actives raise or lower the signal
In short: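 Endogenous TF activity in HepG2 cells transiently transfected with cis-element-driven multiplexed reporter units, read 24 h after dosing. Reporter mRNA quantified by RT-PCR, 6-FAM labelling, HpaI digestion and capillary electrophoresis; bidirectional fit versus DMSO.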

[9] = molecular target: Myc proto-oncogene protein (Homo sapiens) (UniProt P01106); experiment: ATG_Myc_CIS: Attagene CIS-FACTORIAL HepG2 Assay for human Myelocytomatosis (Myc) Proto-Oncogene Transcription Factor (AID 2282990); details: HepG2, Attagene cis-reporter transcription factor activity; actives raise or lower the signal
In short: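 HepG2 cells transiently transfected with multiple cis-promoter-driven reporter transcription units, so endogenous TF activity is read. After 24 h compound exposure, reporter mRNA was quantified by RT-PCR, 6-FAM labelling, HpaI digestion and capillary electrophoresis; bidirectional fit versus DMSO.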

[10] = ATG_NRF2_ARE_CIS: Attagene CIS-FACTORIAL HepG2 Assay for human Nuclear Factor Erythroid 2 Related Factor 2 (NFR2) response to Antioxidant Response Elements (ARE) (AID 2282992); details: HepG2 Attagene ARE/NRF2 reporter, transcription factor activity; actives raise or lower the signal;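 on AC50: reporter mRNA level measured by RT-PCR and capillary electrophoresis fluorescence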
In short: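 HepG2 cells transiently transfected with multiplexed cis-element reporter constructs, 24 h after chemical dosing; reporter mRNA quantified by RT-PCR, fluorescent primer extension, HpaI digestion and capillary electrophoresis. Bidirectional fit relative to DMSO.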

[11] = ATG_Oct_MLP_CIS: Attagene CIS-FACTORIAL HepG2 Assay for human Octamer-Binding Transcription Factor (Oct) (AID 2282993); details: HepG2 Attagene cis-factorial Oct reporter, mRNA; actives raise or lower the signal
In short: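 HepG2 cells transiently transfected with cis-element-driven reporter transcription units (endogenous TF activity); 24 h compound exposure. Reporter mRNA quantified by RT-PCR, 6-FAM labelling, HpaI digestion and capillary electrophoresis; bidirectional fit versus DMSO baseline.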

[12] = molecular target: Cellular tumor antigen p53 (Homo sapiens) (UniProt P04637); experiment: ATG_p53_CIS: Attagene CIS-FACTORIAL HepG2 Assay for human p53 Transcription Factor (AID 2282994); details: HepG2 p53 cis-element reporter, Attagene mRNA; actives raise or lower the signal
In short: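 HepG2 cells transiently transfected with cis-regulated multiple reporter transcription units, dosed 24 h. Reporter mRNA measured by RT-PCR, 6-FAM primer extension, HpaI digestion and capillary electrophoresis; bidirectional fit relative to DMSO.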

[13] = molecular target: Oxysterols receptor LXR-beta (Homo sapiens) (UniProt P55055); experiment: ATG_LXRb_TRANS: Attagene TRANS-FACTORIAL HepG2 Assay for human Liver X Receptor beta (LXRb) (AID 2282981; active means hit-call score of the fitted dose curve at least 0.9, where 1 is the maximum); details: HepG2 Attagene TRANS GAL4-LXRb reporter, mRNA
In short: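 In this TRANS format, exogenous chimeric NR-Gal4 protein activity, not endogenous factors, drives reporter expression in transfected human HepG2 cells. Exposure lasted 24 h; reporter mRNA was read by fluorescent capillary electrophoresis.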

[14] = ATG_NF_kB_CIS: Attagene CIS-FACTORIAL HepG2 Assay for human Nuclear Factor Kappa B (NF-kB) (AID 2282991); details: HepG2 Attagene cis-factorial NF-kB reporter mRNA; actives raise or lower the signal
In short: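 Transient MRTU transfection of human HepG2 liver cells → 24 h chemical exposure → total RNA, oligo(dT) RT → PCR, 6-FAM primer extension, HpaI digest 2 h 37 C → CE fragment analysis. Bidirectional fitting, DMSO negative control.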

[15] = BSK_3C_TissueFactor: BioMAP Diversity Plus: 3C Assay for Tissue Factor Biomarker Activity (AID 2282997); details: BioMAP 3C HUVEC, tissue factor biomarker readout; actives raise or lower the signal
In short: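 Human vascular primary cells (umbilical vein endothelium) received test chemical; Tissue Factor was determined by ELISA at 24 h, and both gain and loss of signal versus DMSO were fitted.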

[16] = BSK_3C_uPAR: BioMAP Diversity Plus: 3C Assay for Urokinase-type plasminogen activator receptor (uPAR) Biomarker Activity (AID 2282998); details: BioMAP 3C HUVEC, uPAR biomarker ELISA; actives raise or lower the signal
In short: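 Primary human umbilical vein endothelial cells, 3C system; surface uPAR measured by ELISA 24 h after dosing. Cytotoxicity via SRB total protein in parallel cultures; bidirectional fit against DMSO.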

[17] = BSK_3C_VCAM1: BioMAP Diversity Plus: 3C Assay for Vascular cell adhesion molecule 1 (VCAM1) Biomarker Activity (AID 2282999); details: BioMAP 3C HUVEC, VCAM1 ELISA, cytokine-stimulated; actives raise or lower the signal
In short: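 Human umbilical vein endothelial cells were dosed with compound for 24 h, after which cell-surface VCAM-1 was quantified by ELISA. Bidirectional curve fitting used DMSO as negative control and activity baseline.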

[18] = BSK_4H_Eotaxin3: BioMAP Diversity Plus: 4H Assay for Eotaxin 3 Biomarker Activity (AID 2283000); details: primary human endothelial cells (HUVEC); actives raise or lower the signal
In short: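 Readout is Eotaxin-3 (CCL26) level by ELISA in primary human umbilical vein endothelial cells harvested 24 h after chemical exposure; activity fitted in both directions against DMSO control.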

Measured: AC50

Oxysterols receptor LXR-alpha (Homo sapiens), sequence (Q13133 whole entry, looked up, the tested form may be a part): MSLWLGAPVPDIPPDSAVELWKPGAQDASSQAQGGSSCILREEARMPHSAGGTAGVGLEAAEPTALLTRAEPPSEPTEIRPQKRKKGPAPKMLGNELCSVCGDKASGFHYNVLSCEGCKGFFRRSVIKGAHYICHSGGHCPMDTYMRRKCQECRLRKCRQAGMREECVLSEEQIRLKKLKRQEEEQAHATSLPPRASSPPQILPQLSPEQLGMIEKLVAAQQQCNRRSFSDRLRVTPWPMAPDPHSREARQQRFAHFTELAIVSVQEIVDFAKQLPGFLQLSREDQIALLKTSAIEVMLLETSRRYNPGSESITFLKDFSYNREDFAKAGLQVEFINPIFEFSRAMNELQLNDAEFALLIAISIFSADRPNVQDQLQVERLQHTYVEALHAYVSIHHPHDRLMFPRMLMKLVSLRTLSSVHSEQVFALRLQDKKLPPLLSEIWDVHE
Nuclear receptor subfamily 4 group A member 2 (Homo sapiens), sequence (P43354 whole entry, looked up): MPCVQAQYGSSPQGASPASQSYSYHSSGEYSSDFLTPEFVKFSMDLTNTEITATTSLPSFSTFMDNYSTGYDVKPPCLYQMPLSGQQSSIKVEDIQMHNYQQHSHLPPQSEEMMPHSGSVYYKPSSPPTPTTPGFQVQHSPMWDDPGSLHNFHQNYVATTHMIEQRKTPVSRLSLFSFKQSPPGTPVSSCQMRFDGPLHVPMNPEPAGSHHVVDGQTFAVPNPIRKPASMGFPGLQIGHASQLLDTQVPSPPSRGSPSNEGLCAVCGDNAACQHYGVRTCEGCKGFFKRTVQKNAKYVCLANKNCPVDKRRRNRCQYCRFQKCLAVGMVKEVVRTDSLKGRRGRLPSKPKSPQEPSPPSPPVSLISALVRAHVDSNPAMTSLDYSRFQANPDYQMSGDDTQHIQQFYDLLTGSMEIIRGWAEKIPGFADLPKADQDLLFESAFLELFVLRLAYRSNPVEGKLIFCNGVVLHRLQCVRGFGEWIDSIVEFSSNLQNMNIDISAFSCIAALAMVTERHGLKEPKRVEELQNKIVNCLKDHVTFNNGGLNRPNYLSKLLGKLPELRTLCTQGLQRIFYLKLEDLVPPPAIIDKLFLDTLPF
Oxysterols receptor LXR-beta (Homo sapiens), sequence (P55055 whole entry, looked up, the tested form may be a part): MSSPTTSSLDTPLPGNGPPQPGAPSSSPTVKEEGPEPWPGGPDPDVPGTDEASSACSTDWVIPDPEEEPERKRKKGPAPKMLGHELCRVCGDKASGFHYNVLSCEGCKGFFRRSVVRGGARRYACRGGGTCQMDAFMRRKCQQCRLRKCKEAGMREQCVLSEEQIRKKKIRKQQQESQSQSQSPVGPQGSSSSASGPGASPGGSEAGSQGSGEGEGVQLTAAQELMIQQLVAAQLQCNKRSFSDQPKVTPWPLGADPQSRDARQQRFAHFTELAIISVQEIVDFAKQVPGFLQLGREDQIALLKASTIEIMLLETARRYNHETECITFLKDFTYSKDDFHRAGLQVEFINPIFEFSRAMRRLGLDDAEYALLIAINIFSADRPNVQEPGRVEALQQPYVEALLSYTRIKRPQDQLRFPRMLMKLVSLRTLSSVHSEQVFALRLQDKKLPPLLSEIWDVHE
Myc proto-oncogene protein (Homo sapiens), sequence (P01106 whole entry, looked up): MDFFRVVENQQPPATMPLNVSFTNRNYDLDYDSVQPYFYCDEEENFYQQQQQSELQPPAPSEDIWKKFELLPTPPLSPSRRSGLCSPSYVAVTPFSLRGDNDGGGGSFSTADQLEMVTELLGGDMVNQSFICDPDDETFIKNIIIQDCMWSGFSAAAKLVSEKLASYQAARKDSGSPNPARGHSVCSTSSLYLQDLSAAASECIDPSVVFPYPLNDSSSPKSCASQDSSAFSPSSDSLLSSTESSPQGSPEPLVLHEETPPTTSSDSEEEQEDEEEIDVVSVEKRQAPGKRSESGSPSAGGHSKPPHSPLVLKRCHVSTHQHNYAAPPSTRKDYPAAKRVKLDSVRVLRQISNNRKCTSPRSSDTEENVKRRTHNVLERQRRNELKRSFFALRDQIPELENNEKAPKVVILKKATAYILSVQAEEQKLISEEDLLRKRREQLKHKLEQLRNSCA
Hepatocyte nuclear factor 4-alpha (Homo sapiens), sequence (P41235 whole entry, looked up, the tested form may be a part): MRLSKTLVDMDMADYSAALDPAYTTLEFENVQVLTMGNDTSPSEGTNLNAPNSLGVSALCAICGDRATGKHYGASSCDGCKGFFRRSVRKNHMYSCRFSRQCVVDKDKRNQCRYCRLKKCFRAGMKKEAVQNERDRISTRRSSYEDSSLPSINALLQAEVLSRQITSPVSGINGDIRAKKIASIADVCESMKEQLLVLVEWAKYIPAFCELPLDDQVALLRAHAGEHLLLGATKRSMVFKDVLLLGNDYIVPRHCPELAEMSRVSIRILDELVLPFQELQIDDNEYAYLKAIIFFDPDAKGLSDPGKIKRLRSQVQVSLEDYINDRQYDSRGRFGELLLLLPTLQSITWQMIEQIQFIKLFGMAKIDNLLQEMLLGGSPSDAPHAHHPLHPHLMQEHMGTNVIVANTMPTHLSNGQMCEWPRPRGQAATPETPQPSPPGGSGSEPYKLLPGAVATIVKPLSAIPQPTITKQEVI
Transcriptional activator Myb (Homo sapiens), sequence (P10242 whole entry, looked up): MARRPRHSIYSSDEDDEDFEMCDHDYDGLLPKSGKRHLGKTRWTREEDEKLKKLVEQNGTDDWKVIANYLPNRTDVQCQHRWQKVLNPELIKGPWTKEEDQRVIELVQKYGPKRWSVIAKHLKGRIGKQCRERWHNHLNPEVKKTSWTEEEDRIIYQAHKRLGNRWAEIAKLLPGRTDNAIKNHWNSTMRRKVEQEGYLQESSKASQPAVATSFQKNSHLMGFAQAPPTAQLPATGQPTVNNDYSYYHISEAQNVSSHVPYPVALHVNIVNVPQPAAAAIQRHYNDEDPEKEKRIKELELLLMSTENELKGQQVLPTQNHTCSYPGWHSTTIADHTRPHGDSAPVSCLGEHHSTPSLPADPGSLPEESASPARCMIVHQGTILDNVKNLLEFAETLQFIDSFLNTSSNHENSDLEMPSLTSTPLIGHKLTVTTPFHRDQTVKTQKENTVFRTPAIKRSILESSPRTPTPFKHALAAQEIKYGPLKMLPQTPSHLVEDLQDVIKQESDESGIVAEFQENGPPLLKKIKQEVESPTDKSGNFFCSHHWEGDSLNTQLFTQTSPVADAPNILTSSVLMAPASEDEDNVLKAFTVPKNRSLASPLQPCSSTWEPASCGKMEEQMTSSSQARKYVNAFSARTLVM
Nuclear respiratory factor 1 (Homo sapiens), sequence (Q16656 whole entry, looked up): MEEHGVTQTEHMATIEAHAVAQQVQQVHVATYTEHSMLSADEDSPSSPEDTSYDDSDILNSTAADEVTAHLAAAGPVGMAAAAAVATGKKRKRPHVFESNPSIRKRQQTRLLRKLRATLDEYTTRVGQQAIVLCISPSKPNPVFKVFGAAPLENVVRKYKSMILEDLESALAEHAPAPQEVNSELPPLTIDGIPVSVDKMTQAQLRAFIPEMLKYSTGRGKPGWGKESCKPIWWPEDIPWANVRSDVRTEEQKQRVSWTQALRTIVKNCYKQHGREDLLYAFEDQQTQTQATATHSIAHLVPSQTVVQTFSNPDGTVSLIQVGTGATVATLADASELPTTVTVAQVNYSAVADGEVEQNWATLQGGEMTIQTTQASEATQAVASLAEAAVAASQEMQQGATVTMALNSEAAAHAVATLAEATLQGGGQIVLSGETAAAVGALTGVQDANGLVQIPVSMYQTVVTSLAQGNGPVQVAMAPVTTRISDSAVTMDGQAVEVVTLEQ
Cellular tumor antigen p53 (Homo sapiens), sequence (P04637 whole entry, looked up): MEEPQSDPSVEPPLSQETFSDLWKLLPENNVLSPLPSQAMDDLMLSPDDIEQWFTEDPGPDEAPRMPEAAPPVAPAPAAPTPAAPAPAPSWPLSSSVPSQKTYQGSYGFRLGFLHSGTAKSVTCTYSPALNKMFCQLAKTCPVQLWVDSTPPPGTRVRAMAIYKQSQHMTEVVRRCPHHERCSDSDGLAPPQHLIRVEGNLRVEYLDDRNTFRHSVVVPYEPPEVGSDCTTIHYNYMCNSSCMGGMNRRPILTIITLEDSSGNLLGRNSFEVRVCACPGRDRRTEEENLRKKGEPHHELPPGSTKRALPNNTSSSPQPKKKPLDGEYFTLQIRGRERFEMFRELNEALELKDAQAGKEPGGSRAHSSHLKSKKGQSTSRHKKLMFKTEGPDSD

CC(C)[C@H]1CC[C@@H](C)CC1=O
not listed: [13] | [14] | [15] | [16] | [17] | [18]
inactive: all other assays above

Cc1ccc2ccccc2n1
not listed: [2] | [3] | [15] | [16] | [17] | [18]
inactive: all other assays above

CCCCCCCCCCCCN(CCCCCCCCCCCC)CCCCCCCCCCCC
not listed: [2] | [5] | [12] | [15] | [16] | [17] | [18]
inactive: all other assays above

C=CC(=O)OCCOCCOCC
inactive: [1] | [2] | [3] | [4] | [7] | [8] | [9] | [11] | [12]
active: [14] 9.52 µM | [10] 26 µM

CC(CN1c2ccccc2Sc2ccccc21)N(C)C (stereo unspecified)
active: [11] 38.8 µM | [12] 30.5 µM
inactive: [1] | [13] | [2] | [5] | [6] | [7] | [9] | [14] | [10]

CSc1nc(NC2CC2)nc(NC(C)(C)C)n1
active: [10] 12.1 µM
not listed: [2] | [5] | [14] | [15] | [16] | [17] | [18]
inactive: all other assays above

CC(C)(C)c1cc(CCC(=O)NN)cc(C(C)(C)C)c1O
inactive: [1] | [13] | [6] | [7] | [8] | [9] | [14] | [10] | [12]

CCCCCC(=O)OCCc1ccccc1
inactive: [1] | [3] | [4] | [6] | [7] | [8] | [9] | [10] | [11] | [12]

C=C(C)C(=O)O[C@H]1C[C@@H]2CC[C@@]1(C)C2(C)C
active: [1] 27.5 µM | [10] 72.1 µM | [15] 12.2 µM | [16] 13.5 µM | [17] 26.6 µM | [18] 9.05 µM
not listed: [2] | [3] | [11] | [12]
inactive: all other assays above
